From ChEMBL document CHEMBL4513149, “CO-ADD screening of MMV (CH) - MMV compounds” (2021)
Results with a measured potency or affinity are listed apart.

What was measured:
Staphylococcus aureus = settings: Concentration 20 uM; ASSAY_TEST Inhibition of Bacterial Growth; detection method Absorption (OD600); MEDIA CAMHB; plate type 384well; NBS; CORNING #3640; time 18 hr
Escherichia coli = settings: Concentration 20 uM; ASSAY_TEST Inhibition of Bacterial Growth; detection method Absorption (OD600); MEDIA CAMHB; plate type 384well; NBS; CORNING #3640; time 18 hr

| SMILES | Inhibition (Staphylococcus aureus) | Inhibition (Escherichia coli) |
| --- | --- | --- |
| COC(=O)c1c(NC(=O)c2cc3ccccc3oc2=O)sc2c1CCN(Cc1ccccc1)C2 | 19.04% | 12.69% |
| CCc1cc(=O)n(C)c(SC(C)C(=O)Nc2ccc(F)cc2)n1 (configuration not stated) | 4.54% | 4.12% |
| CNC(=O)c1cc(S(=O)(=O)N2CCN(c3ccccn3)CC2)cs1 | 7.99% | -1.66% |
| CC(C)C(C(=O)Nc1ccc(S(=O)(=O)N(C)C)cc1)c1ccc(Cl)cc1 (configuration not stated) | 3.5% | 11.91% |
| FC(F)(F)c1cc(NCCc2ccccc2)nc(-c2ccccn2)n1 | -9.89% | -6.09% |
| c1ccc(Oc2ccc(-c3cc(N4CCOCC4)[nH]n3)cc2)cc1 | 17.8% | 4.28% |
| Cc1cc(Cl)ccc1NC(=O)CCc1ccc(S(=O)(=O)NCC(C)C)cc1 | 6.84% | 9.61% |
| COc1cccc(OCC(=O)c2ccc(Br)cc2)c1 | -13.25% | -7.45% |
| Clc1ccc(-n2cc(COc3ccnc4ccccc34)nn2)cc1 | 21.12% | 8.78% |
| Clc1ccc(CN2CCN(C3=NCCN3)CC2)cc1Cl | 14.27% | 4.2% |
| COc1cc(CN2CCC3(C=Cc4ccccc43)CC2)cc2c1OCO2 | -1.3% | -2.88% |
| COc1ccc(Cn2cnc3c(-c4ccco4)nc(Cl)nc32)cc1 | 20.69% | 10.18% |
| O=C(NCCN1CCCC1)c1cc(NCCCCN2CCC(F)(F)CC2)nc2ccc(Cl)cc12 | 22.5% | 8.02% |
| COc1cccc(CC(=O)N2CCC(n3c(C)nc4ccc(F)cc43)CC2)c1 | 21.64% | 9.91% |
| CC(C)(C)C(=O)N(CCCCCCN1C[C@H](O)[C@@H](O)[C@H](O)[C@H]1CO)C1CCCCCC1 | -1.36% | 4.68% |
| CCc1nc2ccccc2n1CC(O)COc1cc(C)ccc1Cl (configuration not stated) | 11.53% | 4.16% |
| COc1ccc(S(=O)(=O)Nc2ccc(CN3CCN(C(=O)c4cccc(C#N)c4)CC3)cc2)cc1 | 1.42% | -0.19% |
| O=C(NCc1cc(Cl)cc(Cl)c1)c1c(C(F)(F)F)nc2ccccn12 | 22.39% | 10.43% |

| SMILES | Inhibition (Staphylococcus aureus) | Inhibition (Escherichia coli) |
| --- | --- | --- |
| O=C(NCc1nnc2n1CCCCC2)c1ccc(-c2ccc(F)cc2)o1 | 15.64% | 7.05% |
| Cc1cc(NCC(C)C)c2[nH]nc(-c3ccccc3)c2n1 | 14.44% | 8.23% |
| CC(C)(CN)c1nc(-c2ccc(Cl)c(O)c2)c(-c2ccnc(N)n2)[nH]1.O=C(O)C(F)(F)F.O=C(O)C(F)(F)F | 18.2% | 12.46% |
| CCS(=O)(=O)N(Cc1ccco1)Cc1cc2ccc(C)cc2nc1O | 9.79% | -2.16% |
| c1cc(C2=NCCN2)cc(-c2cc(-c3ccc(C4=NCCN4)cc3)no2)c1 | 5.99% | 8.18% |
| CCn1cnc2c(Nc3cc(F)cc(F)c3)nc(C#N)nc21 | 36.21% | 12.2% |
| COc1ccc(N(CCc2cccc(C)n2)C(=O)C2CCCCC2)cc1 | 4% | 3.67% |
| CCN(CC)CCCCCCNc1cc(OC)cc2c(C)ccnc12.Cc1ccc(S(=O)(=O)O)cc1 | 18.42% | 7.48% |
| COc1ccc2nc(C)cc(OCC(=O)Nc3ccccc3OC)c2c1 | 18.5% | 13.22% |
| CCOc1ccc(OCC(=O)Nc2cc(C)cc(C)c2)cc1 | 14.06% | 3.81% |
| Cc1noc(C)c1COc1cccc(C(=O)N=c2[nH]cccc2C)c1 | 21.93% | 6.93% |
| CC1=NN(c2nc3ccccc3s2)C(=O)C1Cc1cccc2ccccc12 (configuration not stated) | 69.16% | 0.69% |
| Nc1nccc2ccc(-c3ccc4nccn4c3)cc12 | 24.43% | 1.05% |
| Nc1ncnc2[nH]nc(Cc3cccc4ccccc34)c12 | 12.91% | 7.05% |
| CCC(Sc1nc2ccccc2o1)C(=O)Nc1nnc(C)s1 (configuration not stated) | -13.91% | -8.34% |
| Cc1ccc(NC(=O)c2nc[nH]c2C(=O)Nc2nc3ccccc3[nH]2)c(C)c1 | 23.22% | 12.12% |
| Cl.c1ccc(Oc2ccc(-c3cc(N4CCNCC4)[nH]n3)cc2)cc1 | 14.57% | 9.1% |
| C[C@H](C(N)=O)N1CCCC[C@@H]1c1ccc(OCc2cccc(F)c2)cc1 | 12.73% | 2.14% |
